Inconclusive results are not listed. Calls of active or inactive are those of the source. Unless noted, the call rests on the fitted dose curve; in most records, active means well fitted curve in the direction sought with a large enough effect in the repeat runs; inconclusive means weak or mixed curves; inactive means no such curve, though single readings can be large; an effect the other way counts as inactive or inconclusive.
How the values were obtained:
[1] = biological target: Aryl hydrocarbon receptor (Homo sapiens) (UniProt P35869); assay: qHTS assay to identify small molecule that activate the aryl hydrocarbon receptor (AhR) signaling pathway (AID 743085); further: nearly all actives have a fitted effect of over 15% in size; further: potency means the concentration at half of the fitted maximal effect;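 on activation: HG2L7.5c1 human HepG2 liver cells with stably integrated DRE-driven firefly reporter; series mostly up to about 70 µM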
Method in brief: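 Steps: seed HepG2-AhR-luc cells; allow 5 h at 37C; pin-transfer test compound or vehicle; incubate 24 h at 37C; add viability dye (30 min, 37C) and read fluorescence; add luciferase substrate (30 min, RT) and read luminescence.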

[2] = qHTS assay to identify small molecule that activate the aryl hydrocarbon receptor (AhR) signaling pathway - cell viability counter screen (AID 743086); further: nearly all actives have a fitted effect of over 45% in size; further: potency means the concentration at half of the fitted maximal effect
Method in brief: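 Cytotoxicity counter screen: CellTiter-Fluor signal (30 min, 37 C) in 4000 HepG2 cells/well carrying the DRE-luciferase reporter, following 24 h compound exposure at 37 C.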

[3] = qHTS assay for small molecule agonists of the antioxidant response element (ARE) signaling pathway - cell viability counter screen (AID 743203; calls by dose curve; further: nearly all actives have a fitted effect of over 55% in size; further: potency means the concentration at half of the fitted maximal effect)
Method in brief: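 ATP content via CellTiter-Glo luminescence served as the viability measure. Cells: ARE-bla HepG2, 2,000 per well. Exposure: 16 hrs, 37C/5% CO2.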

[4] = qHTS assay for small molecule activators of the heat shock response signaling pathway - cell viability counter screen (AID 743209); further: nearly all actives have a fitted effect of over 50% in size; further: potency means the concentration at half of the fitted maximal effect
Method in brief: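 Compounds dissolved in DMSO were added to overnight-plated HSE-bla HeLa cells and left 5 h at 37 C. Cell viability was quantified by luminescence using CellTiter-Glo.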

[5] = biological target: Peroxisome proliferator-activated receptor delta (Homo sapiens) (UniProt Q03181); assay: qHTS assay to identify small molecule agonists of the peroxisome proliferator-activated receptor delta (PPARd) signaling pathway (AID 743212; calls by dose curve)
Method in brief: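 Beta-lactamase reporter readout: a ratiometric FRET signal from the LiveBLAzer substrate after 2 h at room temperature. Compound exposure at 37 °C in PPARδ-bla HEK293H cells driven by an upstream activator sequence.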

[6] = qHTS assay to identify small molecule antagonists of the peroxisome proliferator-activated receptor delta (PPARd) signaling pathway - cell viability counter screen (AID 743213); further: nearly all actives have a fitted effect of over 50% in size; further: potency means the concentration at half of the fitted maximal effect
Method in brief: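 Luminescence from CellTiter-Glo, added after the bla read and incubated 30 min at room temperature, gives viability of HEK293H PPARd-bla cells exposed to compounds for 17 h at 37 C with 300 nM L165041.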

[7] = biological target: Peroxisome proliferator-activated receptor delta (Homo sapiens) (UniProt Q03181); assay: qHTS assay to identify small molecule antagonists of the peroxisome proliferator-activated receptor delta (PPARd) signaling pathway (AID 743215; active means well fitted inhibition curve with a large enough effect in the signal ratio in the repeat runs, not every such curve was filed as active; the % refers to the signal ratio;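 further: cells stimulated with agonist L165041 at 300 nM final during compound exposure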; further: potency means the concentration at half of the fitted maximal effect)
Method in brief: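 Here, a reporter line (HEK293H, beta-lactamase under a UAS) measures PPARd signaling. Compounds are tested against agonist L165041 at 300 nM final concentration over 17 h at 37 C, with fluorescence read after substrate.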

[8] = biological target: Vitamin D3 receptor (Homo sapiens) (UniProt P11473); assay: qHTS assay to identify small molecule agonists of the vitamin D receptor (VDR) signaling pathway (AID 743222; calls by dose curve)
Method in brief: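 Tox21 cell reporter format: VDR-bla line, 16 h compound exposure in 5% CO2 at 37C, then fluorescence intensity after 2 h with LiveBLAzer B/G FRET substrate.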

[9] = qHTS assay to identify small molecule agonists of the peroxisome proliferator-activated receptor delta (PPARd) signaling pathway - cell viability counter screen (AID 743211); further: nearly all actives have a fitted effect of over 55% in size; further: potency means the concentration at half of the fitted maximal effect
Method in brief: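 Viability of GeneBLAzer PPARd UAS-bla HEK293H cells was assessed after 17 h compound incubation at 37C, using CellTiter-Glo reagent added after the reporter read and luminescence recorded 30 min later.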

[10] = biological target: Bile acid receptor (Homo sapiens) (UniProt Q96RI1); assay: qHTS assay to identify small molecule antagonists of the farnesoid-X-receptor (FXR) signaling pathway (AID 743217; active means well fitted inhibition curve with a large enough effect in the signal ratio in the repeat runs, not every such curve was filed as active; the % refers to the signal ratio; further: potency means the concentration at half of the fitted maximal effect)
Method in brief: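 Test compounds are pin-transferred onto FXR-bla HEK 293T cells, then chenodeoxycholic acid is added at 50 uM final. After 16 h at 37 °C, LiveBLAzer B/G substrate is applied for 2 h at room temperature and fluorescence read.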

[11] = biological target: Bile acid receptor (Homo sapiens) (UniProt Q96RI1); assay: qHTS assay to identify small molecule agonists of the farnesoid-X-receptor (FXR) signaling pathway (AID 743220; active means well fitted activation curve with a large enough effect in the signal ratio in the repeat runs, not every such curve was filed as active; the % refers to the signal ratio)
Method in brief: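 FXR-UAS-bla HEK 293T cells carrying a UAS-driven beta-lactamase reporter were plated for 5 h at 37C/5% CO2, then exposed to DMSO-dissolved Tox21 10K compounds for 16 h at 37C. A LiveBLAzer B/G FRET substrate was loaded for 2 h at room temperature before fluorescence reading.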

[12] = qHTS assay to identify small molecule antagonists of the farnesoid-X-receptor (FXR) signaling pathway - cell viability counter screen (AID 743221; active means well fitted cell-killing curve with a large enough effect in the repeat runs, not every such curve was filed as active; further: nearly all actives have a fitted effect of over 50% in size; further: potency means the concentration at half of the fitted maximal effect)
Method in brief: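 Quantitative HTS of the Tox21 10K library run in parallel with the beta-lactamase reporter read. HEK 293T cells carrying a UAS-driven bla reporter got compound and 50 uM CDCA (final) for 16 h; ATP-based luminescence followed.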

[13] = biological target: Peroxisome proliferator-activated receptor gamma (Homo sapiens) (UniProt P37231); assay: qHTS assay to identify small molecule agonists of the peroxisome proliferator-activated receptor gamma (PPARg) signaling pathway (AID 743094; active means well fitted activation curve with a large enough effect in the signal ratio in the repeat runs, not every such curve was filed as active; the % refers to the signal ratio)
Method in brief: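 Agonism was assessed in a beta-lactamase reporter system, HEK293H cells with a stably integrated UAS-bla construct under PPARg control; the 17 h treatment at 37C preceded a 1 h room-temperature FRET substrate read.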

[14] = qHTS assay to identify small molecule antagonists of the peroxisome proliferator-activated receptor gamma (PPARg) signaling pathway - cell viability counter screen (AID 743194); further: nearly all actives have a fitted effect of over 55% in size; further: potency means the concentration at half of the fitted maximal effect
Method in brief: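 Viability was measured as CellTiter-Glo luminescence in GeneBLAzer PPARg UAS-bla HEK293H cells. These cells had been exposed 17 h at 37 C to compounds together with rosiglitazone at 50 nM final, with the beta-lactamase readout taken in the same wells.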

[15] = qHTS assay for small molecule activators of the heat shock response signaling pathway (AID 743210; active means well fitted activation curve with a large enough effect in the signal ratio in the repeat runs, with a control signal flat, not every such curve was filed as active; the % refers to the signal ratio; further: series mostly up to about 63 µM)
Method in brief: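 Compound exposure lasted 5 h at 37 C in HeLa cells carrying a heat-shock-element-driven beta-lactamase reporter. Read-out: fluorescence intensity after 2.5 h room-temperature loading with LiveBLAzer B/G FRET substrate.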

[16] = qHTS assay to identify small molecule agonists of the farnesoid-X-receptor (FXR) signaling pathway - cell viability counter screen (AID 743218); further: nearly all actives have a fitted effect of over 45% in size; further: potency means the concentration at half of the fitted maximal effect
Method in brief: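 Quantitative HTS counter screen measuring ATP-based viability via CellTiter-Glo luminescence in HEK 293T cells carrying a UAS-driven beta-lactamase reporter, after 16 h compound exposure at 37 C.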

[17] = biological target: Peroxisome proliferator-activated receptor gamma (Homo sapiens) (UniProt P37231); assay: qHTS assay to identify small molecule antagonists of the peroxisome proliferator-activated receptor gamma (PPARg) signaling pathway (AID 743191; calls by dose curve; further: nearly all actives have a fitted effect of over 30% in size; further: potency means the concentration at half of the fitted maximal effect)
Method in brief: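 Beta-lactamase reporter under UAS control in HEK293H PPARg-bla cells; compound treatment 17 h at 37C. Read-out: fluorescence intensity after 1 h room-temperature incubation with LiveBLAzer B/G FRET substrate.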

[18] = biological target: Vitamin D3 receptor (Homo sapiens) (UniProt P11473); assay: qHTS assay to identify small molecule antagonists of the vitamin D receptor (VDR) signaling pathway (AID 743223; active means well fitted inhibition curve with a large enough effect in the signal ratio in the repeat runs, not every such curve was filed as active; the % refers to the signal ratio)
Method in brief: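 Fluorescence from LiveBLAzer B/G FRET substrate, read after 2 h at room temperature, reflects beta-lactamase reporter activity in VDR-bla cells treated 16 h at 37C with compounds and agonist 1alpha,25-dihydroxyvitamin D3 (3 nM final).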

Measured: Potency

Bile acid receptor (Homo sapiens), sequence (Q96RI1 whole entry, looked up): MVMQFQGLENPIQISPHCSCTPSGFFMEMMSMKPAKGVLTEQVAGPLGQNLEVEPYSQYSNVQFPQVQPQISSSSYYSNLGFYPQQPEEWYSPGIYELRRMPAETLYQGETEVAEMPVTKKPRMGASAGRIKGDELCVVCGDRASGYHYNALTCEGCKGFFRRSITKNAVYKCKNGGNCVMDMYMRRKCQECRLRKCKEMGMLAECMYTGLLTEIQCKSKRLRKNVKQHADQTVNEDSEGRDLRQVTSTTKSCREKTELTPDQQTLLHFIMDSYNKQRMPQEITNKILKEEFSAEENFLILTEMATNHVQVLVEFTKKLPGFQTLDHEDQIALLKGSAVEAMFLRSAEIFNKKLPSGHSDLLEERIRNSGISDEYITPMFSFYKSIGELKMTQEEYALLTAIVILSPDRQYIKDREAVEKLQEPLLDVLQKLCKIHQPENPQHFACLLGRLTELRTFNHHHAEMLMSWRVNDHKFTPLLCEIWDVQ
Aryl hydrocarbon receptor (Homo sapiens), sequence (P35869 whole entry, looked up): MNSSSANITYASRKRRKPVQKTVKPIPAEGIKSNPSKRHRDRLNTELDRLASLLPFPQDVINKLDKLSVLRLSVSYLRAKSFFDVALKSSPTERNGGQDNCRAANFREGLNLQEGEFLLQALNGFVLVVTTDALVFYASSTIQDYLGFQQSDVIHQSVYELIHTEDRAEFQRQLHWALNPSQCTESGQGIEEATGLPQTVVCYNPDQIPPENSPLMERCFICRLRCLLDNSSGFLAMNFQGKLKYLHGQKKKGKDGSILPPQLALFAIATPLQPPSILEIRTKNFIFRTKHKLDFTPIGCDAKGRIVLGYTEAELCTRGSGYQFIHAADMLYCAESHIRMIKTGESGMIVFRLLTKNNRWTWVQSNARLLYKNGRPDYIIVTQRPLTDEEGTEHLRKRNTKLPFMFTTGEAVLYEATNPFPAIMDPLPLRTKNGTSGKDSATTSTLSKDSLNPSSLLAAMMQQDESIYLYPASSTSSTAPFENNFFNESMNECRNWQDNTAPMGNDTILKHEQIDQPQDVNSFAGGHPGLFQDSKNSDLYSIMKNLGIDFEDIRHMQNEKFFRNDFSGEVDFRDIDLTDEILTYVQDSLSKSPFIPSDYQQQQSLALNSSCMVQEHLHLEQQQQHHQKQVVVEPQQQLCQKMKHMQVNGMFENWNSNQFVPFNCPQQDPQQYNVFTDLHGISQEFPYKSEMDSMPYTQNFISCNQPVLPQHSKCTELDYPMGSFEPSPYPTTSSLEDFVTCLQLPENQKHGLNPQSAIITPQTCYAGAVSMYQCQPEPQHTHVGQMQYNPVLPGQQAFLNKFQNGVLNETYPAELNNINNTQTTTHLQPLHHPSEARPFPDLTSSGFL
Vitamin D3 receptor (Homo sapiens), sequence (P11473 whole entry, looked up): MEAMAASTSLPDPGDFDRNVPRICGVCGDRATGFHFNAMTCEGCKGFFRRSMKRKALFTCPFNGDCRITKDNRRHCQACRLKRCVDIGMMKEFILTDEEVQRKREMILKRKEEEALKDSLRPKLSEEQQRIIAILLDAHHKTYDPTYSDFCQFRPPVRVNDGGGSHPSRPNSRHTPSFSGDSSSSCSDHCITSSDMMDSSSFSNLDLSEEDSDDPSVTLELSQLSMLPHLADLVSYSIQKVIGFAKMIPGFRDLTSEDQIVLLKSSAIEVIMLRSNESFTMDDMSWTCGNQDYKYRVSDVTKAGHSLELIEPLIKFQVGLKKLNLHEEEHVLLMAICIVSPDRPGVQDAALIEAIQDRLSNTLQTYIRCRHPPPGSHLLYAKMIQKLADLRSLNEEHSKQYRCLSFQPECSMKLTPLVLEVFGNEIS
Peroxisome proliferator-activated receptor gamma (Homo sapiens), sequence (P37231 whole entry, looked up): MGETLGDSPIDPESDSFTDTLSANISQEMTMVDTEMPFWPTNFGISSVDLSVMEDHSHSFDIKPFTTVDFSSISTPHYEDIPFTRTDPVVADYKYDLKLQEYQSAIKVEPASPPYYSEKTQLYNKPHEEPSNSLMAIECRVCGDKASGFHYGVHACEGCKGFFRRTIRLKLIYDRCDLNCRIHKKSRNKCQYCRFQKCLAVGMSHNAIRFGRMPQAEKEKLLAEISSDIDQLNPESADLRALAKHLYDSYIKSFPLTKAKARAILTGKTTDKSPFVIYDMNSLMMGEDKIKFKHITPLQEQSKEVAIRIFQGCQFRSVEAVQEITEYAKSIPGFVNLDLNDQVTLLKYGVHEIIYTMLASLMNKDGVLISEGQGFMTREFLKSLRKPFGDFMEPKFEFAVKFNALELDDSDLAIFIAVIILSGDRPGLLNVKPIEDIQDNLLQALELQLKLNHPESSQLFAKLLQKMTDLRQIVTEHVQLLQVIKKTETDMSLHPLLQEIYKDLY
Peroxisome proliferator-activated receptor delta (Homo sapiens), sequence (Q03181 whole entry, looked up): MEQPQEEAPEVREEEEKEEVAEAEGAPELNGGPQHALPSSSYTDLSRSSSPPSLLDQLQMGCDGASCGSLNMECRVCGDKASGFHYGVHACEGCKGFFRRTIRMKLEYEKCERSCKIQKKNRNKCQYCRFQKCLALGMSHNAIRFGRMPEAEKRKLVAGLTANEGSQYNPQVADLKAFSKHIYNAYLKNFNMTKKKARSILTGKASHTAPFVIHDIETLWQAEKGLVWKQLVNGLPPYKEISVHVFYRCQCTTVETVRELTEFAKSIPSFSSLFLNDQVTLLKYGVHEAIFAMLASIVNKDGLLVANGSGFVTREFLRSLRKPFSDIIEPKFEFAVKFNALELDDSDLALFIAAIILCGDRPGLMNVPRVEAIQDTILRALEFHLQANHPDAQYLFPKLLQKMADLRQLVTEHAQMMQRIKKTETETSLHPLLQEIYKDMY

CCC(C)(C)c1cc(O)c(C(C)(C)CC)cc1O
inactive: [1] | [2] | [5] | [6] | [7] | [8]
active: [3] 54.5 µM | [4] 38.9 µM

O=C1c2c(O)ccc(O)c2C(=O)c2c(NCCNCCO)ccc(NCCNCCO)c21
active: [9] 29.8 µM | [10] 26.6 µM
inactive: [1] | [11] | [12]

CN(C)CCOC(c1ccccc1)c1ccccc1 (tested in a mixture with another compound)
inactive: [2] | [3] | [4]

O=C(Nc1ccc(Cl)cc1)Nc1ccc(Cl)c(C(F)(F)F)c1
inactive: [1] | [13] | [11]
active: [14] 8.41 µM | [3] 16.8 µM | [4] 9.44 µM | [9] 13.3 µM | [7] 26.6 µM | [12] 16.8 µM

O=C(Oc1ccccc1)c1cccc(C(=O)Oc2ccccc2)c1
inactive: [2] | [4]

NC1(c2ccc(-c3nc4ccn5c(=O)[nH]nc5c4cc3-c3ccccc3)cc2)CCC1
active: [14] 4.22 µM | [9] 26.6 µM | [6] 15 µM | [16] 26.6 µM | [12] 33.5 µM
inactive: [4] | [15]

CNCC[C@H](Oc1cccc2ccccc12)c1cccs1
active: [1] 11.9 µM | [14] 11.9 µM | [3] 6.68 µM | [4] 29.8 µM | [9] 6.68 µM | [16] 6.68 µM | [12] 11.9 µM
inactive: [2]

O=C(Nc1ccc(Cl)c(Cl)c1)c1cc(Cl)cc(Cl)c1O
inactive: [2]
active: [1] 0.109 µM | [3] 24.3 µM | [9] 5.49 µM | [16] 3.89 µM | [12] 13.8 µM

CN1CCN(C2Cc3ccccc3Sc3ccc(Cl)cc32)CC1 (centres undefined)
inactive: [1] | [5] | [11] | [18]
active: [17] 29.8 µM | [14] 29.8 µM | [3] 29.8 µM | [9] 26.6 µM | [16] 26.6 µM | [12] 29.8 µM

O=C1OC(=O)c2cccc3cccc1c23
not listed: [1] | [6] | [8] | [10] | [11] | [12] | [18]
inactive: all other assays above

CC(CN(C)C)CN1c2ccccc2CCc2ccccc21 (centres undefined)
active: [9] 26.6 µM | [6] 29.8 µM | [16] 8.41 µM
not listed: [5] | [12] | [13] | [14] | [17]
inactive: all other assays above

COc1ccc(-n2nc(CCC(=O)N(C)O)cc2-c2ccc(Cl)cc2)cc1
active: [17] 3.76 µM
inactive: [14] | [3] | [4] | [5] | [12]

O=C1NCN(c2ccccc2)C12CCN(CCCC(c1ccc(F)cc1)c1ccc(F)cc1)CC2
inactive: [2]
active: [14] 26.6 µM | [3] 29.8 µM | [9] 21.1 µM | [6] 21.1 µM | [16] 26.6 µM | [12] 33.5 µM

Cc1ccc(CCn2c3c(c4cc(Cl)ccc42)CN(C)CC3)cn1
inactive: [14] | [3] | [4] | [15] | [7] | [11]

CCCCCCCCCCOCC(O)CN (centres undefined)
inactive: [2] | [17]
active: [9] 26.6 µM | [6] 29.8 µM | [16] 33.5 µM

CCCCCCC(C)OC(=O)COc1nc(F)c(Cl)c(N)c1Cl (centres undefined)
inactive: [2] | [3] | [5] | [7] | [16] | [12] | [8]

Cc1ccc(-n2[nH]c(C)c(N=Nc3cccc(-c4cccc(C(=O)O)c4)c3O)c2=O)cc1C
active: [14] 2.37 µM | [9] 26.6 µM
inactive: [3] | [4] | [6] | [11] | [12]

O=C1Nc2ccc(Cl)cc2[C@@](C#CC2CC2)(C(F)(F)F)O1
active: [4] 5.31 µM
inactive: [2] | [13] | [3] | [5] | [6] | [7] | [16] | [8] | [18]

O=C1NC2CCCCN2C12CCN(CCCN1c3ccccc3CCc3ccc(Cl)cc31)CC2 (centres undefined)
active: [1] 13.3 µM | [2] 23.7 µM | [3] 29.8 µM | [4] 29.8 µM | [7] 29.8 µM | [16] 23.7 µM | [12] 29.8 µM
inactive: [11] | [8]
